# Assay outcomes: PubChem, The Scripps Research Institute Molecular Screening Center
# Most compounds without a hit are left out; they make up all but 4.1% or so of the library.
# DAX1 inh-1: inhibitors of DAX1 repression of SF-1 activated StAR promoter; HEK293T StAR-luciferase reporter, SF-1/DAX-1 repression relief; inhibition, % at 6.8 µM; 370,000 compounds, 1.1% hits; AID 652010;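 active = inhibition above the mean over all tested compounds plus 3 SD, cut at about 3.6% in these data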;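 also: higher inhibition means more luminescence from relief of DAX-1 repression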
# DAX1 inh-2: inhibitors of human orphan nuclear receptor DAX1 (NR0B1). P51843. HEK293 Gal4-DAX1 luciferase reporter, luminescence. inhibition, % at 6.75 µM. 340,000 compounds, 0.99% hits. AID 504766;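 active = inhibition above the mean over all tested compounds plus 3 SD, cut at about 4.2% in these data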;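 also: inhibition shows as a rise in luminescence from relieved DAX1 repression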
# Target sequence (P51843 207-470 limits assumed): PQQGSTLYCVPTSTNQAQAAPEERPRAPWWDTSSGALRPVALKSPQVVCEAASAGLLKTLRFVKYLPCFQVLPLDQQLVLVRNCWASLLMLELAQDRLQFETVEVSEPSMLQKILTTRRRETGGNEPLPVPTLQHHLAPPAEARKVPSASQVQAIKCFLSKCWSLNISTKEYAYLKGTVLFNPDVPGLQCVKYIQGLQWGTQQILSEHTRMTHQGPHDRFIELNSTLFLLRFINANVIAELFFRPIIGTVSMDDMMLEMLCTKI
# hgDAF12 agonist: activates the H. glycines DAF-12 receptor ligand-binding domain | HEK293 GAL4-hgDAF12 UAS-luciferase reporter, agonist luminescence; normalized to butyrate control | activation, % at 6.8 µM | 370,000 compounds, 1.8% hits | AID 687014;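 active = activation above a cutoff set at the mean of all screened compounds plus 3 SD, cut at about 10% in these data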
# hcDAF12 agonist: activates DAF-12 receptor from parasite H. contortus | activation, % at 6.8 µM | 370,000 compounds, 1.4% hits | HEK293 hcDAF-12 lit1-tk-luc reporter, luminescence; 0% DMSO, 100% Δ7-dafachronic acid;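 active = activation above the mean of all tested compounds plus 3 SD, cut at about 5.5% in these data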
# ssDAF12 agonist: activates DAF-12 receptor from parasite S. stercoralis | HEK293 ssDAF-12/GRIP1 lit1-tk-luc reporter, luminescence; % of 3 µM dafachronic acid response | activation, % at 6.8 µM | 370,000 compounds, 1% hits | AID 652126;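 active = activation above the mean over all tested compounds plus 3 SD, cut at about 0.9% in these data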
# A number is an active result; i = inactive; nt = not tested or not shown.
SMILES,DAX1 inh-1,DAX1 inh-2,hgDAF12 agonist,hcDAF12 agonist,ssDAF12 agonist
Brc1ccc(-c2noc(CCc3ccccc3)n2)cc1,i,4.7,i,i,i
C[C@H]1[C@@H](OC(=O)NCc2ccccc2)CC[C@@]23CCCN2C(=O)CCC[C@@H]13,nt,nt,i,i,i
Cc1ccsc1C1Nc2ccccc2-c2nc3ccccc3n21 (stereo not given),i,i,10.8,i,i
O=C(NCCc1ccccc1)Nc1ccc(Cl)cc1,i,i,12.9,i,i
O=C(CN(Cc1ccco1)C(=O)c1cc(=O)[nH]c2ccccc12)Nc1ccccc1C(F)(F)F,i,6.3,i,i,i
CC1Oc2ccccc2OC1C(=O)Nc1ccccn1 (stereo not given),i,i,i,6.3,i
COc1cccc(OCC(C)CN2CCC(C(O)(c3ccccc3)c3ccccc3)CC2)c1 (stereo not given),i,nt,i,i,i
CCCN1CCCCC(NC(=O)c2ccccc2OC)C1=O (stereo not given),i,nt,i,i,i
CN(C1CCCCC1)S(=O)(=O)c1ccc(S(=O)(=O)N2CCN(CCC#N)CC2)cc1,i,5.7,i,i,i
COc1cc(C(=O)Nc2nnc(CC(=O)NCc3ccccc3)s2)cc(OC)c1OC,i,4.2,i,i,i
Fc1c(F)c(F)c(N/N=C/c2c[nH]c3ccccc23)c(F)c1F,i,i,i,6.3,i
Cc1ccc(C(=O)/C=C\C(=O)c2ccc(C)cc2)cc1,i,i,i,i,i
O=C(NNC(=O)c1cccs1)c1cccc(F)c1,i,i,i,i,1.3
CCOC(=O)c1cc(C#N)c(SCc2ccc(C#N)cc2)nc1C,i,i,i,i,1.1
CCN1CCCC1CNS(=O)(=O)c1cccc(C(F)(F)F)c1 (stereo not given),i,i,i,i,i
COC(=O)[C@]12C[C@H](CC(=O)N3CCCC3)C(=O)N(CCC3=CCCCC3)C1=C[C@H](C1CCCC1)O[C@@H]2C,i,nt,i,i,i
O=C(NC1CCS(=O)(=O)C1)Oc1ccccc1 (stereo not given),i,i,i,i,i
Cc1ccc(-c2nc3ncccc3o2)cc1N,i,i,i,5.8,i
O=C(OCC#CCSc1nnc(-c2ccc3ccccc3c2)o1)c1cccs1,nt,nt,i,i,i
Cn1cc([C@]2(O)C(=O)Nc3ccc(Br)cc32)c2ccccc21,i,nt,i,i,0.9
O=S(=O)(Nc1cccc(-c2ccc(N3CCCCCC3)nn2)c1)c1ccccc1Cl,i,i,i,i,i
CC(=O)Nc1ccc(C(=O)Nc2nc(-c3ccccn3)cs2)cc1,i,i,i,i,i
c1ccc2sc(-c3ccncc3)nc2c1,i,i,i,i,i
CS(=O)(=O)c1ccc(C(=O)NCC2(N3CCCCC3)CCCCC2)cc1,i,i,i,i,i
COc1ccc(-c2nnc(SCC(=O)N3CCN(c4ccccc4)CC3)o2)cc1OC,i,6.2,i,i,i
SMILES,DAX1 inh-1,DAX1 inh-2,hgDAF12 agonist,hcDAF12 agonist,ssDAF12 agonist
CCCCc1cc(=O)oc2c(CN(C)C)c(O)c(Cl)cc12,i,i,i,i,1.3
c1ccc(OCCNc2ccn3nc(-c4ccccc4)cc3n2)cc1,i,nt,i,i,i
O=S(=O)(Nc1cccc(-c2ccc(N3CCCCCC3)nn2)c1)c1ccc(C(F)(F)F)cc1,i,i,i,6.4,i
O=C(Nc1nnc(SCc2ccccc2)s1)C1=COCCO1,i,i,i,i,i
CSCCC(NS(=O)(=O)c1ccc2c(c1)oc(=O)n2C)C(=O)NCc1ccc(C)cc1 (stereo not given),i,i,i,i,i
O=C(CSc1nc2ccccc2o1)Nc1nc2ccc(Br)cc2s1,i,i,i,i,i
CCc1ccc(C(=O)Nc2ccc3c(c2)n(C)c(=O)n3C)cc1,i,5.9,i,i,i
Cc1noc(C)c1COc1ccc(CC(=O)NC2CCCCCC2)cc1,i,4.7,i,i,i
CCCc1nc([N+](=O)[O-])c(S(=O)(=O)c2ccccc2)n1CC(C)C,i,i,10,i,i
O=S(=O)(c1ccc(Cl)s1)N1CCC(c2nc3ccccc3o2)CC1,i,nt,i,i,i
CCOc1ccc2nc(N3CCCC(C(=O)NCCCN4CCOCC4)C3)sc2c1 (stereo not given),i,i,i,i,i
Cc1n[nH]c(=O)c2c(NC(=O)CSc3nn(-c4ccccc4)c(=S)s3)oc(C)c12,i,i,i,i,1.1
CC(=O)N1C[C@H]2CON(C)[C@H]2C[C@H]1c1cccc(-c2ccccc2C)c1,i,i,i,i,i
Cc1cccc(NC(=O)CSc2nc(=O)n3ccccc3n2)c1C,i,i,i,i,i
Cc1cc2nc(-c3ccc(Cl)cc3)c(Cc3cccc(Cl)c3)n2c(C)c1Br,i,nt,i,i,1.1
CNc1nc(Nc2ccc(Br)cc2)nc(N)c1[N+](=O)[O-],i,i,i,i,1.2
Cc1ccccc1NC(=S)c1nc2ccccc2[nH]1,i,i,i,5.8,1.2
Cc1ccc(NC(=S)N(CCN(C)C)Cc2cc3cccc(C)c3[nH]c2=O)cc1,i,i,i,i,1.7
COC(C(=O)Nc1ccc(Br)cc1F)c1ccccc1 (stereo not given),i,i,i,i,i
Cc1cccc(-n2nnc(C(=O)Nc3ccc(F)cc3)c2N)c1,i,i,11.6,i,i
O=S1(=O)c2c(cccc2N2CCSCC2)Oc2ccccc2CN1Cc1cn(Cc2cccc(F)c2)nn1,i,nt,i,i,i
Cn1cccc1CNC(=O)Nc1ccc(Cl)c(Cl)c1,i,i,i,i,i
CC1=C(C(=O)OC2CCCC2)C(c2coc3ccc(C)cc3c2=O)C2=C(CCCC2=O)N1 (stereo not given),i,i,i,i,i
CCOC(=O)CC[C@@H]1CC[C@]2(CCCN(Cc3cccs3)C2)O1,i,nt,i,i,i
Cc1ccc(Nc2n[nH]c(C)c2[N+](=O)[O-])cc1,i,i,i,i,i
SMILES,DAX1 inh-1,DAX1 inh-2,hgDAF12 agonist,hcDAF12 agonist,ssDAF12 agonist
O=C(N/N=C/c1ccoc1)c1ccc(Br)cc1,i,i,i,i,i
c1csc(-c2noc(COc3ccc4c(c3)CCCC4)n2)c1,4.0,i,11.8,i,i
COC(=O)CCN(C1CCCCC1)S(=O)(=O)c1ccc(S(=O)(=O)N2CCCCC2)cc1,i,i,i,5.8,i
O=C(NC(=S)Nc1cccc(O)c1)c1ccco1,i,i,i,i,1.7
Cc1cccc2sc(NC(=O)[C@@H]3CCCN3C(=O)c3cccs3)nc12,i,i,i,i,i
CN1Cc2c(N3CCOCC3)nc3sc(C(=O)c4ccc(Br)cc4)c(N)c3c2CC1(C)C,i,nt,i,i,i
CSc1nc2ccc(NC(=O)CS(=O)(=O)c3ccccc3)cc2s1,i,i,11,i,i
O=C1CSc2ccc(C(=O)N3CCCC(C(=O)N4CCCCC4)C3)cc2N1 (stereo not given),i,nt,i,i,i
Cc1ccc(CNC(=O)Nc2ccccc2)c(C)c1,i,i,12.7,i,i
Oc1ccc(C=Nc2ccccc2-c2nc3ccccc3[nH]2)c(O)c1,i,i,i,i,i
O=C(CSc1cc(Cl)ccc1Cl)N/N=C/c1ccc[nH]1,nt,nt,i,i,i
